Source: PubChem BioAssay AID434973 (Sanford-Burnham Center for Chemical Genomics, 2010)
Screen size: about 330,000 compounds; about 4,900 (1.5%) were called active. This is one part of a sample in which actives are shown more often than they occur. A number with no mark means an inactive call.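 The calls were made as follows: active = inhibition above about 50% at the single test dose (limit read from the data); inactive = the rest.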

These molecules were tested against Sentrin-specific protease 7 (Homo sapiens) (UniProt Q9BQF6) (assay: SENP7 protease inhibitors, primary screen, biochemical, luminescence, uHTS (AID 434973;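 also: plate controls were DMSO with enzyme for no effect and no enzyme buffer wells for full effect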)). Settings: recombinant SENP7, Z-RLRGG-aminoluciferin luminescence, 40 min; at 5 µM; active compounds read high.

SMILES | inhibition
N#CCCN(C(=O)COC(=O)c1ccc2c(c1)OCCO2)c1ccccc1 | 3.84%
O=C(Nc1cccc(NC(=O)c2cccc(F)c2)c1)c1ccccc1 | -10.7%
CCn1c(CC(=O)Nc2ccccc2C)nnc1SCC(=O)NC1=NCCS1 | -7.93%
Cc1ccnc(NC(=O)Cn2ccc([N+](=O)[O-])n2)c1 | 10%
Cc1ccn2cc(C(=O)NC3CCN(Cc4ccccc4)CC3)nc2c1 | 5.68%
OC(CNC1CCCC1)COc1ccc(F)cc1 (configuration not stated) | 7.04%
C/C(=N\Nc1nc2ccccc2[nH]1)c1cccs1 | 65.2% (active)
C(=N\Nc1ccc2ccccc2n1)/c1ccc2c(c1)OCO2 | 96.1% (active)
CCCCc1cc(=O)oc2cc(C)cc(OCc3nn[nH]n3)c12 | 1.78%
CC(NC(=O)c1ccco1)c1ccc2c(c1)OCO2 (configuration not stated) | 9%
O=C(O[C@H]1[C@H](Cc2ccccc2)NS(=O)(=O)[C@H]2C[C@@H]3C=C[C@]12O3)c1ccc([N+](=O)[O-])cc1 | 7.73%
O=C(Nc1nc2ccccc2s1)c1ccc2c(c1)OCO2 | 97.1% (active)
COc1ccc(CC(=O)N2N=C(C)CC2(O)C(F)(F)F)cc1 (configuration not stated) | -2.12%
CCN(CC)S(=O)(=O)c1ccc(-c2cn3ccc(C)cc3n2)cc1 | 10.3%
O=C(NCCC1=CCCCC1)C1CCN(Cc2cnn(-c3ccccc3)c2-n2cccc2)CC1 | -3.45%
CC1=NN(C(N)=S)C(=O)C1N=Nc1cc(Cl)ccc1Cl (configuration not stated) | -5.66%
COC(=O)c1cc(NC(=O)CN2CCN(C(C)=O)CC2)cc(C(=O)OC)c1 | 11.3%
O=C1C=C(c2ccnc3cc(Cl)ccc23)C[C@@H](c2ccc3c(c2)OCO3)C1 | 2.03%
Cc1cnc(C(=O)OCC(=O)N2CCc3ccccc32)cn1 | -1.46%
CC(=O)c1sc(N/N=C\c2ccc(C)cc2)nc1C | 17.2%
CC(C(=O)Nc1ccc(S(=O)(=O)N2CCCC2)cc1)N(C)Cc1ccc(F)cc1 (configuration not stated) | 8.65%
Clc1ccc(-c2csc(-c3ccncc3)n2)cc1 | -6.3%
CN(C)c1ccc(/C=C/C(=O)c2ccc(O)cc2)cc1[N+](=O)[O-] | -14.8%
CC(=O)NNC1=Nc2ccccc2N(C)C(C)C1 (configuration not stated) | 1.41%
COc1cc(SC)ccc1C(=O)N(Cc1ccccc1)c1ccccc1 | -1.54%
Cn1c2c(c(=O)n(C)c1=O)C1c3ccccc3OCC1C(C)(C)O2 (configuration not stated) | -0.167%

SMILES | inhibition
COc1cccc(C(=O)c2cc3ccc(O)cc3oc2=O)c1 | 100% (active)
Nc1ccc(N=Nc2ccccc2Cl)c(N)n1 | 82.3% (active)
CCC1C=C(c2ccccc2)C=CN=C1N(CC)CC (configuration not stated) | 2.68%
O=C(c1cnn2ccccc12)N1CCc2ccccc21 | 52.8% (active)
O=C(N/N=C/c1ccc(Cl)c(Cl)c1)c1ccc2nc[nH]c2c1 | -0.0621%
O=C(Oc1ccc(-c2nc(-c3ccccn3)no2)cc1)c1ccccc1 | 99.8% (active)
Cc1ccc2nc(/C(C#N)=C\c3ccc(OC(=O)c4cccs4)cc3)[nH]c2c1 | -1.03%
CN(Cc1c(F)cccc1Cl)C(=O)CNC(=O)c1ccc2c(c1)OCO2 | -9.22%
CCOC(=O)c1cnc(COc2ccccc2Cl)[nH]c1=O | -8.27%
CC1CC(C)CN(CCC(=O)Nc2ccc3c(c2)CCC3)C1 (configuration not stated) | 5.5%
CCOc1ccc(NC(=O)N2CC=C(n3c(=O)[nH]c4ccccc43)CC2)cc1 | 4%
COc1cc(C(=O)OCC(=O)NC23CC4CC(CC(C4)C2)C3)cc(OC)c1OC | 7.88%
Cc1cccc(NC(=O)CSc2nc3c(c(=O)[nH]2)CCC3)c1C | -1.39%
CC[N+]1(CC)CC2=Cc3ccccc3CC2C1 (configuration not stated) | 5.4%
COc1cc(C2/C(=C(\O)c3ccc4c(c3)CC(C)O4)C(=O)C(=O)N2c2nnc(C)s2)cc(OC)c1OC (configuration not stated) | 0.235%
Cc1[nH]n(-c2ccc([N+](=O)[O-])cc2)c(=O)c1C=NCCN1CCN(C(=O)c2ccccc2F)CC1 | 82.4% (active)
COc1cccc2sc(Nc3nc(C)c(C(C)=O)s3)nc12 | 69.1% (active)
Cc1cc(C)cc(NC(=O)N2CCCCCCC2)c1 | 0.706%
CC(NC(=O)Nc1cccc([N+](=O)[O-])c1)c1ccc2c(c1)OCO2 (configuration not stated) | 3.89%
O=C(CN1C(=O)NC2(CCCCC2)C1=O)N1CCN(C(=O)c2cccs2)CC1 | -1.61%
CC(=O)N1c2ccc(S(=O)(=O)N3CCCC(C(=O)Nc4ccc(C)cc4C)C3)cc2CC1C (configuration not stated) | 7.52%
CC(C)Cc1ccc(S(=O)(=O)N2CCN(C(=O)c3ccco3)CC2)cc1 | 3.59%
O=C(Nc1ccc(Cl)cc1)Nc1ccc(C(=O)N2CCOCC2)cc1 | 11.1%
Brc1ccc(-c2noc(-c3ccccc3)n2)o1 | 88.5% (active)
O=C(Nc1ccccc1Cl)c1ccc2nsnc2c1 | 50.7% (active)
CCOC(=O)c1cc(S(=O)(=O)NCCc2ccc(OC)c(OC)c2)cn1C | 7.17%

SMILES | inhibition
COc1cc(/C=C2\Oc3ccc(C#Cc4ccc(O)cc4)cc3C2=O)cc(OC)c1 | -7.29%
Cc1ccc(CNC(=O)Cn2cnc3c(NCc4ccccc4)ncnc32)o1 | -4.15%
O=C(Nc1ccc(Cl)cc1)c1cc2nc(C3CC3)cc(C(F)(F)F)n2n1 | 2.83%
O=C1NC(Nc2nc3ccccc3s2)(C(F)(F)F)C(=O)N1C1CCCCC1 (configuration not stated) | 6.04%
CCC1C(=O)c2ccccc2N(C)C1=O (configuration not stated) | -6.31%
Cc1ccsc1C(=O)OCC(=O)c1cc(C)n(CC2CCCO2)c1C (configuration not stated) | 94.5% (active)
CCCCCCCCOC1OC(CO)C(O)C(O)C1NC(C)=O (configuration not stated) | -1.17%
O=C(OCc1ccc(Br)cc1)c1cccc(-c2nnc(-c3ccccc3)o2)c1 | 23.5%
O=C(O)Cc1ccc(NC(=O)Nc2cccc3ccccc23)cc1 | 18.4%
c1ccc(-c2cc(-c3ccccc3)[nH]n2)cc1 | 54.4% (active)
Cc1ccccc1Nc1nc(-c2cccnc2)cs1 | 54.3% (active)
O=c1[nH]c(/C=C\c2cccc(C(F)(F)F)c2)nc(O)c1[N+](=O)[O-] | 11.2%
Cc1ccc(C(=O)NNC(=O)c2ccc3c(c2)OCCO3)cc1 | 6.51%
Cc1cnc(C(=O)N2CCCC(N3CCN(c4ccccc4F)CC3)C2)cn1 (configuration not stated) | -6.9%
CCOc1ccc2nc(C(=O)N3CCCC(C)C3)sc2c1 (configuration not stated) | 67.4% (active)
CCn1c(NC(=O)c2nn(C)cc2Br)nc2ccccc21 | -3.05%
CCCCN(CC(=O)NC(C)(C)C)C(=O)C(=O)Nc1ccc2c(c1)OCCO2 | -0.161%
O=C(OCC(=O)N1CCOCC1)c1ccc2ccccc2c1 | 4.44%
COc1ccc(CCNC(=O)C(=O)NCC2CCNCC2)cc1OC | 2.84%
Clc1ccc(Nc2nc(-c3cccs3)cs2)nc1 | 11%
COc1cc(/C=N/NC(=O)CCc2n[nH]c(=O)[nH]c2=O)ccc1O | 2%
O=C(O)c1ccc(S(=O)(=O)N2CCOCC2)o1 | -7.75%
COc1ccc(S(=O)(=O)N2CCN(C(=O)c3cc(C)oc3C)CC2)cc1 | 3.33%
CC(NC(=O)COC(=O)c1ccc2ccccc2n1)c1ccccc1 (configuration not stated) | -1.7%
Cc1ccnc(Nc2nc3ccccc3s2)n1 | 88.5% (active)
O=C1c2ccccc2NC(c2ccccn2)N1NS(=O)(=O)c1ccccc1 (configuration not stated) | 0.965%

SMILES | inhibition
COc1cccc(C(=O)NNC(=O)c2cccc(F)c2)c1 | 3.09%
Cc1ccc(OC(=O)c2cc3ccccc3o2)cc1 | 80.7% (active)
O=C(COC(=O)c1ccco1)NCc1ccc(Cl)cc1 | -0.452%
S=c1[nH]nc(-c2cc(-c3ccccc3)n[nH]2)n1/N=C/c1c2ccccc2cc2ccccc12 | -9.51%
Cc1cccc(C)c1NC(=O)CNC(=O)c1ccc2c(c1)OCCO2 | -14.1%
O=C1C(=O)N(CCCN2CCOCC2)C(c2ccc([N+](=O)[O-])cc2)/C1=C(\O)c1ccc2c(c1)OCCO2 (configuration not stated) | 56.5% (active)
c1c2c(cc3sc(N4CCCCC4)nc13)OCCO2 | 97.8% (active)
COc1cc(N=Cc2c(O)c3ccccc3oc2=O)c(OC)cc1Cl | -0.159%
Cc1cc(=O)[nH]c(S)c1C#N | 7.81%
COc1ccccc1N(CC(=O)Nc1ccccc1C(=O)N1CCCC1)S(C)(=O)=O | 5.42%
CCCCNc1ccc(C(=O)Nc2cccc(C)n2)cc1[N+](=O)[O-] | -7.17%
O=C(NC(=O)c1ccccc1)Nc1ccccc1O | 55.8% (active)
CCc1nnc(NC(=O)CSCc2cc(=O)n3cc(C)sc3n2)s1 | -0.123%
CC(C)C(=O)Nc1cccc(C(=O)Nc2ccc3c(c2)OCO3)c1 | 34.3%
CC(=O)N1CCN(S(=O)(=O)c2c(F)cc(F)c(Cl)c2F)CC1 | 2.44%
Cc1cnc(NC(=O)c2ccccn2)s1 | 82.8% (active)
Cc1ccc(CSc2ccc(S(=O)(=O)N3CCCCC3)cn2)cc1 | 14.9%
COc1ccc(N=C(C)c2sc3ccccc3c2O)cc1 | 83.7% (active)
Cc1ccc(C2(C)NC(=O)N(CC(=O)Nc3ccccc3C(=O)N3CCCCC3)C2=O)cc1 (configuration not stated) | 12.4%
COc1cc(Cl)cc(C2NC(=O)NC(C)=C2C(=O)NCc2ccccc2)c1O (configuration not stated) | -4.23%
CCc1noc(C)c1C(=O)Nc1nc2ccc(OC)cc2s1 | 53.6% (active)
Cc1ccc(-n2c(-c3ccc(Cl)cc3)n[nH]c2=S)cc1 | -0.859%
O=C(COc1ccccc1O)NC1CCCC1 | -1.19%
CNC(=S)Nc1ccc([N+](=O)[O-])cc1 | -6.08%
